Source: PubChem BioAssay (NCATS)
Results filed as inconclusive are left out. Calls of active or inactive are those of the source. Calls come from the whole dose curve; as a rule, active = well fitted inhibition curve with a large enough effect; inconclusive = small, poorly fitted or top-dose-only effect; inactive = flat fitted curve, though single readings scatter. Numbered stars: 1 amine (or outer) side, 2 acyl side, 3 side chain; on linkers, the order of the positions; unused ones are H or OH. Bridge positions count the residues as written; N and C are the ends. Square brackets hold non-standard residues; d marks the D form. Peptide text beside a SMILES is read from it. * marks the point of attachment. ξ: configuration not given here. ΔAla(Z-3-ureido) = NC(=O)N/C=C(\N)C(=O)O; X1 = NC1=NCCC(C(N[*:1])C(=O)[*:2])N1; ξβ3hOrn = NCCCC(N)CC(=O)*; Dap = NC[CH](N)C(=O)O

How the values were obtained:
Assay in all cases: qHTS profiling for inhibitors of Plasmodium falciparum proliferation (AID 504749); note: nearly all actives have a fitted effect of over 60% in size
Conditions in all cases: P. falciparum in erythrocytes, SYBR Green DNA, 72 h; series mostly up to 28.7 µM
7G8 = test system: 7G8
Method in brief: (§1)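 Fluorescence of SYBR Green-bound parasite DNA, read at 485/535 nm, served as the growth measure. Infected erythrocytes were cultured with compound 72 h; artemisinin (0.29 uM) and DMSO wells defined the normalization range.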

AA1029 = test system: AA1029
Method in brief: as §1

CP192 = test system: CP192
Method in brief: as §1

CP194 = test system: CP194
Method in brief: as §1

CP203 = test system: CP203
Method in brief: as §1

CP217 = test system: CP217
Method in brief: as §1

CP237 = test system: CP237
Method in brief: as §1

CP250 = test system: CP250
Method in brief: as §1

CP266 = test system: CP266
Method in brief: as §1

CP268 = test system: CP268
Method in brief: as §1

CP269 = test system: CP269
Method in brief: as §1

CP291 = test system: CP291
Method in brief: as §1

CP315 = test system: CP315
Method in brief: as §1

CP329 = test system: CP329
Method in brief: as §1

DIV30 = test system: DIV30
Method in brief: as §1

HB3 = test system: HB3
Method in brief: as §1

JCK = test system: JCK
Method in brief: as §1

P94_40 = test system: P94_40
Method in brief: as §1

PC26 = test system: PC26
Method in brief: as §1

TAB109 = test system: TAB109
Method in brief: as §1

Measured: Potency
Potency is the fitted concentration of half-maximal effect.

CCC(C)C1NC(=O)C(Cc2ccc(O)cc2)NC(=O)C(N)CSSCC(C(=O)N2CCCC2C(=O)NC(CC(C)C)C(=O)NCC(N)=O)NC(=O)C(CC(N)=O)NC(=O)C(CCC(N)=O)NC1=O (stereo not given)
inactive: all assays above

CCC1NC(=O)C(NC(=O)c2ncccc2O)C(C)OC(=O)C(c2ccccc2)NC(=O)C2CC(=O)CCN2C(=O)C(Cc2ccccc2)N(C)C(=O)C2CCCN2C1=O (stereo not given)
active: 7G8 8.91 µM
not listed: HB3 | P94_40
inactive: all other assays above

CC(C)C[C@H](NC(=O)[C@@H](Cc1c[nH]c2ccccc12)NC(=O)[C@@H](Cc1ccc(O)cc1)NC(=O)[C@@H](CO)NC(=O)[C@@H](Cc1c[nH]c2ccccc12)NC(=O)C(Cc1cnc[nH]1)NC(=O)C1CCC(=O)N1)C(=O)N[C@@H](CCCN=C(N)N)C(=O)N1CCC[C@@H]1C(=O)NCC(N)=O (stereo not given in full)
inactive: all assays above

COc1ccc(-c2nc3ccc(C4=C(C)CC(=O)NN4)cc3[nH]2)cc1
active: 7G8 8.91 µM
not listed: CP194 | CP203 | CP237 | CP268 | CP269 | DIV30 | PC26 | TAB109
inactive: all other assays above

NCCCC(N)CC(=O)NCC1NC(=O)C(CO)NC(=O)C(N)CNC(=O)C(C2CCN=C(N)N2)NC(=O)/C(=C/NC(N)=O)NC1=O (stereo not drawn) (H-[Dap]S[Dap](ξβ3hOrn)[ΔAla(Z-3-ureido)][X1]; lactam 1-C; configuration not given here)
inactive: all assays above

O=C(OCC1OC(OC(=O)c2cc(O)c(O)c(OC(=O)c3cc(O)c(O)c(O)c3)c2)[C@@H](OC(=O)c2cc(O)c(O)c(OC(=O)c3cc(O)c(O)c(O)c3)c2)C(OC(=O)c2cc(O)c(O)c(OC(=O)c3cc(O)c(O)c(O)c3)c2)C1OC(=O)c1cc(O)c(O)c(OC(=O)c2cc(O)c(O)c(O)c2)c1)c1cc(O)c(O)c(OC(=O)c2cc(O)c(O)c(O)c2)c1 (stereo not given in full)
active: 7G8 2 µM | AA1029 2.51 µM | CP192 7.57 µM | CP194 3.79 µM | CP203 4.26 µM | CP217 3.55 µM | CP237 2.51 µM | CP250 2.24 µM | CP266 3.79 µM | CP268 3.38 µM | CP269 1.9 µM | CP315 5.36 µM | CP329 4.26 µM | DIV30 5.36 µM | HB3 2 µM | JCK 10 µM | P94_40 2.82 µM | PC26 7.57 µM | TAB109 2.82 µM

O=C(O)c1ccccc1-c1c2cc(Br)c(=O)c(Br)c-2oc2c(Br)c(O)c(Br)cc12
not listed: CP266
inactive: all other assays above

Cn1cc(O)nc1NC(=O)Nc1cccc(Cl)c1
not listed: CP250 | CP329
inactive: all other assays above

CCC(Oc1ccccc1)C(=O)NC1C(=O)N2C1SC(C)(C)C2C(=O)O (stereo not given)
not listed: CP192
inactive: all other assays above
